Source: PubChem
An excerpt weighted towards active compounds, which were near 3.4% of everything screened.
Ecoli rRNA inh: selective bacterial rRNA inhibition in E. coli; actives 1.6% (n = 350,000); GFP signal change (wild-type ribosome), % (concentration not given with the values); E. coli WT GFP vs humanized-ribosome RFP mutants, fluorescence, 24 h; stronger effect = lower value; DMSO median 0, no signal -100;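 active means significant combined selectivity score with lowered wild-type GFP, culture density cut under 30%, mutant RFP and density less affected; inactive means any of these conditions unmet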
PAX8 inh HTS: inhibitors of PAX8 transcriptional activity in RMG-I cells | RMG-I TPO-luciferase reporter, SteadyGlo, 24 h | inhibition, % at 12.6 µM | actives 1.2% (n = 360,000) | AID 652154;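 active means mean replicate inhibition at least 60% with every replicate also reaching 60%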;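 further: luciferase light reporting Pax8 driven TPO promoter activity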
EWS-Fli block: inhibitors of EWS/Fli oncoprotein transcriptional activity. A673 NR0B1-luciferase reporter, viability-normalised. inhibition, % at 12.6 µM. actives 0.67% (n = 350,000);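 active means mean inhibition of at least 50% after viability correction, with every replicate also passing that limit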;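 further: firefly luciferase signal divided by Alamar Blue viability fluorescence both relative to DMSO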
PGC1a acetyl inh: modulators of PGC1a acetylation; U2OS PGC1a acetylation, AlphaScreen anti-acetyl-lysine; with virally co-expressed GCN5 acetyltransferase; inhibition, % at 15.6 µM; actives 0.17% (n = 350,000);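 active means every replicate shows inhibition of at least 40%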
LGR2 antag: inhibitors of bursicon-induced Drosophila LGR2 receptor cAMP signaling. inhibition, % at 9.99 µM. actives 0.35% (n = 380,000). HEK293 LGR2, CRE-luciferase, bursicon-stimulated, 4 h. AID 720647;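 active means drop in luminescence signal, shown as inhibition above about 50% in the replicate tests, limit read from the data, passing the limit was not always enough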;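 further: agonist challenge used bursicon conditioned medium at about half maximal strength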
SIRT5 inh: blocks human SIRT5 desuccinylation of peptide; Q9NXA8; actives 1.1% (n = 330,000); Purified SirT5, succinyl-peptide AMC, trypsin-coupled fluorescence; inhibition, % at 15 µM; in the data active means inhibition above about 15%
Target sequence (Q9NXA8 whole entry, looked up): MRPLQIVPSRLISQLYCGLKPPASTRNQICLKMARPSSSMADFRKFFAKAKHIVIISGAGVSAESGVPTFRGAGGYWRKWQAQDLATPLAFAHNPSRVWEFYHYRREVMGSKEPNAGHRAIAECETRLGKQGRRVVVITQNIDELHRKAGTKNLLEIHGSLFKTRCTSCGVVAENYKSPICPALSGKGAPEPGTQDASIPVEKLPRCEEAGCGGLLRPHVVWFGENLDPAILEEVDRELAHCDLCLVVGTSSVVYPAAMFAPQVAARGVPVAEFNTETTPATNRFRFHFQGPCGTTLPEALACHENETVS
Each line names hits and unclear results; the compound was inactive in the other large screens; ! = a repeat was not active.

C[C@H]1CN([C@@H](C)CO)C(=O)c2c(c3ccccc3n2C)-c2ccccc2CO[C@@H]1CN(C)Cc1cccc2c1OCCCO2	SIRT5 inh 19 (no result: Ecoli rRNA inh, LGR2 antag)
COc1ccccc1NC(=O)N1CCCCN2[C@H](CO)[C@@H](c3ccc(C#CC4CCCC4)cc3)[C@@H]2C1	none
O=C(Nc1ccc(C(=O)N2CCCC2)cc1)C1CCCC1	none (no result: SIRT5 inh)
C[C@@H]1CN([C@H](C)CO)C(=O)c2cc(NC(=O)Nc3ccc(C(F)(F)F)cc3)ccc2O[C@@H](C)CCCCO[C@@H]1CN(C)CC1CCCCC1	EWS-Fli block 78
CCCC(=O)NC(c1ccccc1)c1ccc2cccnc2c1O (stereo not given)	PAX8 inh HTS 78.8 (no result: LGR2 antag)
O=C(Nc1ccc(Br)cc1)N1CCc2ccccc2C1	Ecoli rRNA inh -39
COc1ccccc1/C=C1\SC(N2CCC(C)CC2)=NC1=O	none (no result: PGC1a acetyl inh)
CCOc1ccc(S(=O)(=O)NCc2ccccn2)cc1NC(=O)c1ccccc1	EWS-Fli block 58.0
C[C@@H]1CCCCO[C@@H](CN(C)Cc2ccc(Cl)c(Cl)c2)[C@@H](C)CN([C@H](C)CO)C(=O)c2cc(NC(=O)CCCCCC(=O)Nc3ccccc3N)ccc2O1	SIRT5 inh 23.6
C[C@H]1CN([C@@H](C)CO)C(=O)c2c(c3ccccc3n2C)-c2ccccc2CO[C@@H]1CN(C)Cc1ccc2c(c1)OCO2	SIRT5 inh 19 (no result: PGC1a acetyl inh)
C[C@@H]1CN([C@H](C)CO)C(=O)c2cc(NC(=O)Nc3ccc(C(F)(F)F)cc3)ccc2O[C@@H](C)CCCCO[C@H]1CN(C)S(=O)(=O)c1ccc(F)cc1	PAX8 inh HTS 78.0
COc1ccc(-c2cn(CC[C@H]3CC[C@@H](NC(=O)Cc4ccccn4)[C@@H](CO)O3)nn2)cc1	PAX8 inh HTS 88
Cn1c(=O)n(C)c2cc(NS(=O)(=O)c3ccc(Br)s3)ccc21	none
CCN(C(=S)Nc1ccc(C(C)=O)cc1)C1CCCCC1	SIRT5 inh 21
CC(=O)c1ccc(NC(=S)Nc2ccc(Br)c(Cl)c2)cc1	none (no result: SIRT5 inh)
OC[C@@H]1[C@@H](c2ccccc2)C2(CN(Cc3nccs3)C2)N1Cc1ccccc1	none (no result: PAX8 inh HTS)
N#C[C@H]1[C@H](c2ccc(C#CC3CCCC3)cc2)[C@H](CO)N1S(=O)(=O)c1ccccc1	none (no result: SIRT5 inh)
CCOC(=O)c1sc2ccccc2c1OC(=O)c1ccccc1OC	PAX8 inh HTS 60
C[C@H](CCC(=O)OCc1cn(CC(=O)c2ccc(O)cc2)nn1)C1CC[C@H]2[C@@H]3CC[C@@H]4C[C@H](O)CC[C@]4(C)[C@H]3C[C@H](O)[C@]12C (stereo not given in full)	SIRT5 inh 33
C[C@@H]1CN([C@H](C)CO)C(=O)c2cccc(NC(=O)c3nc4ccccc4s3)c2O[C@H]1CN(C)S(=O)(=O)c1ccccc1	none
COc1ccc2c3c([nH]c2c1)[C@@H](CO)N(S(C)(=O)=O)CC31CN(C(=O)c2ccncc2)C1	none (no result: PAX8 inh HTS, SIRT5 inh)
CS(=O)(=O)C1=NSC2=NC(=O)/C(=C\c3ccc(OS(=O)(=O)c4ccccc4)cc3)C(=N)N21	SIRT5 inh 17 (no result: EWS-Fli block, PGC1a acetyl inh)
COc1cccc(S(=O)(=O)Nc2ccc3c(c2)C(=O)N(C)C[C@H](OC)[C@H](C)CN(Cc2ccccc2F)[C@@H](C)CO3)c1	Ecoli rRNA inh -18!
CCN(CC(=O)Nc1ccc(NC(C)=O)cc1)C(=O)/C=C/c1ccccc1	none
COc1ccc(COCC23N=C4SCCCN4[C@H](c4ccccc4O2)[C@H]3COC(=O)c2ccccc2)cc1	none (no result: Ecoli rRNA inh, LGR2 antag)
COc1ccc(NC(=O)N(C)C[C@H]2OCCCC[C@H](C)Oc3ccc(NS(=O)(=O)c4ccc(Cl)cc4)cc3C(=O)N([C@@H](C)CO)C[C@@H]2C)cc1	none
O=C(O)C[C@H]1C=C[C@@H](NC(=O)CCN2CCCCC2)[C@@H](CO)O1	none (no result: EWS-Fli block)
